In the antibiotic and cytotoxicity screens of Wong et al. (2023):
Screen size: about 39,000 compounds; about 3,300 (8.5%) were called active. This is one part of a sample in which actives are shown more often than they occur.

Tested on: HepG2
Experiment: cytotoxicity call (relative viability < 0.9)
Conditions: 10 µM

Which cytotoxicity call does the source give for `Cc1nn2cc(CN)nc2s1` here?
The cytotoxicity call was “inactive”.

With `C[C@@H]1CN([C@H](C)CO)C(=O)c2cc(NC(=O)Nc3ccc(C(F)(F)F)cc3)ccc2O[C@H]1CN(C)S(=O)(=O)c1ccc(Cl)cc1` as the molecule, how does the cytotoxicity call read?
The cytotoxicity call was “active”.

Which cytotoxicity call does the source give for `CC(C)(C)NC(=O)N1CCC(CN)CC1` here?
The cytotoxicity call was “inactive”.

How did the cytotoxicity call turn out when `O=C(C[C@H]1C[C@H]2c3cc(NC(=O)C4CCOCC4)ccc3O[C@H]2[C@@H](CO)O1)NCc1ccc2c(c1)OCO2` was run?
Its cytotoxicity call is “inactive”.

With `C[C@H]1CN([C@@H](C)CO)S(=O)(=O)c2ccc(C#CCN(C)C)cc2O[C@H]1CN(C)S(=O)(=O)c1cccc(F)c1` as the molecule, how does the cytotoxicity call read?
The cytotoxicity call was “inactive”.

How did the cytotoxicity call turn out when `COc1ccc(CN(C)C[C@H]2OCCCC[C@@H](C)Oc3ccc(NC(=O)Nc4ccc(F)cc4)cc3C(=O)N([C@H](C)CO)C[C@H]2C)cc1` was run?
Its cytotoxicity call is “active”.

Which cytotoxicity call does the source give for `C[C@H]1CN([C@@H](C)CO)C(=O)c2cc(Br)cnc2O[C@@H]1CN(C)S(=O)(=O)c1ccccc1` here?
Its cytotoxicity call is “inactive”.

Which cytotoxicity call does the source give for `COC(=O)c1c(C(=O)OC)c2n(c(=O)c1-c1ccccc1)[C@@H]1c3ccccc3O[C@@](COCc3ccc(OC)cc3)([C@@H]1COC(=O)c1ccccc1)N2C` here?
The cytotoxicity call was “inactive”.

With `COc1ccc([C@H]([C@H](Cc2ccccc2)OC(C)=O)N(C[C@H](/C=C/c2ccccc2)CC(=O)N(C)C)[C@@H](Cc2ccccc2)C(OC)OC)cc1` as the molecule, how does the cytotoxicity call read?
Its cytotoxicity call is “active”.

`COc1ccc(NC(=O)Nc2ccc3c(c2)CC(=O)N([C@H](C)CO)C[C@H](C)[C@H](CN(C)C(=O)Nc2ccc(C(F)(F)F)cc2)O3)cc1` was tested. Which cytotoxicity call did it give?
The cytotoxicity call was “inactive”.

For `C[C@@H]1CCCCO[C@@H](CN(C)C(=O)Nc2cccc3ccccc23)[C@@H](C)CN([C@@H](C)CO)C(=O)c2cc(NC(=O)Nc3ccc(C(F)(F)F)cc3)ccc2O1`, which cytotoxicity call is on record?
The cytotoxicity call was “inactive”.

Which cytotoxicity call does the source give for `C[C@H](NC(=O)C[C@@H]1C[C@@H]2c3cc(NC(=O)Nc4ccc(C(F)(F)F)cc4)ccc3O[C@@H]2[C@@H](CO)O1)c1ccccc1` here?
The cytotoxicity call was “active”.

`Cc1c(N2CCCC2)cc2c(c1-n1cccc1)C(C)(C)CC2(C)C` was tested. Which cytotoxicity call did it give?
Its cytotoxicity call is “inactive”.

With `COc1ccc(NC(=O)N(C)C[C@@H]2Oc3ncc(C#C[C@@H](C)O)cc3C(=O)N([C@@H](C)CO)C[C@@H]2C)cc1` as the molecule, how does the cytotoxicity call read?
Its cytotoxicity call is “inactive”.

With `C[C@@H]1CN([C@@H](C)CO)C(=O)Cc2cc(NC(=O)Nc3ccc4c(c3)OCO4)ccc2O[C@H]1CN(C)Cc1ccc(Oc2ccccc2)cc1` as the molecule, how does the cytotoxicity call read?
The cytotoxicity call was “inactive”.

`COc1ccc([Si](C)(C)[C@H]2[C@H](CCn3cc([C@H](O)c4ccccc4)nn3)O[C@@]3(C(=O)N(c4ccccc4)c4ccccc43)[C@@H]2C)cc1` was tested. Which cytotoxicity call did it give?
The cytotoxicity call was “inactive”.

`CC(C)(C)CC(C)(C)c1cc(Cc2cc(C(C)(C)CC(C)(C)C)cc(-n3nc4ccccc4n3)c2O)c(O)c(-n2nc3ccccc3n2)c1` [listing 1 of 2 here] was tested. Which cytotoxicity call did it give?
Its cytotoxicity call is “inactive”.

For `C=CCN1C(=O)[C@@]2(O[C@@H](CCO)[C@H]([Si](C)(C)c3ccc(OC)cc3)[C@H]2C)c2cc(N3C(=O)c4cccc5cccc3c45)ccc21`, which cytotoxicity call is on record?
The cytotoxicity call was “active”.

With `C[C@@H]1CN([C@@H](C)CO)C(=O)c2c(c3ccccc3n2C)-c2ccccc2CO[C@@H]1CN(C)Cc1ccc(C(F)(F)F)cc1` as the molecule, how does the cytotoxicity call read?
Its cytotoxicity call is “inactive”.

For `C[C@@H]1CN([C@@H](C)CO)C(=O)c2cc(NC(=O)CCCCCC(=O)Nc3ccccc3N)ccc2O[C@@H]1CN(C)Cc1ccc(-c2ccccc2)cc1`, which cytotoxicity call is on record?
Its cytotoxicity call is “active”.

For `O=C(C[C@H]1CC[C@@H](NS(=O)(=O)c2ccc(F)cc2)[C@@H](CO)O1)NCc1ccc(Cl)c(Cl)c1`, which cytotoxicity call is on record?
Its cytotoxicity call is “inactive”.

With `C[C@H](CO)N1C[C@H](C)[C@H](CN(C)C(=O)NC2CCCCC2)Oc2c(NC(=O)C3CC3)cccc2C1=O` as the molecule, how does the cytotoxicity call read?
The cytotoxicity call was “inactive”.

For `C[C@@H]1CN([C@@H](C)CO)C(=O)CCCn2nncc2CO[C@H]1CN(C)C(=O)Nc1ccccc1C(F)(F)F`, which cytotoxicity call is on record?
The cytotoxicity call was “inactive”.

For `CO[C@H]1CN(C)C(=O)c2cc(NC(=O)NC3CCCCC3)ccc2OC[C@@H](C)N(CCc2ccccc2)C[C@H]1C`, which cytotoxicity call is on record?
Its cytotoxicity call is “inactive”.

`Cc1cc(O)cc(C)c1Cl` [listing 1 of 2 here] was tested. Which cytotoxicity call did it give?
The cytotoxicity call was “active”.

Which cytotoxicity call does the source give for `CC(C)CC#Cc1ccc2c(c1)O[C@H](CN(C)C(=O)c1cccnc1)[C@@H](C)CN([C@@H](C)CO)S2(=O)=O` here?
Its cytotoxicity call is “inactive”.

With `O=C(CSc1nnc[nH]1)C1CC1` as the molecule, how does the cytotoxicity call read?
The cytotoxicity call was “inactive”.

How did the cytotoxicity call turn out when `CC(C)(C)CC(C)(C)c1cc(Cc2cc(C(C)(C)CC(C)(C)C)cc(-n3nc4ccccc4n3)c2O)c(O)c(-n2nc3ccccc3n2)c1` [listing 2 of 2 here] was run?
The cytotoxicity call was “inactive”.

Which cytotoxicity call does the source give for `Cc1n[nH]c(N/N=C/c2ccccn2)nc1=O` here?
The cytotoxicity call was “active”.

For `Cc1ccc(S(=O)(=O)N(C)C[C@H]2OCCCC[C@H](C)Oc3ccc(NC(=O)Nc4cccc5ccccc45)cc3C(=O)N([C@@H](C)CO)C[C@H]2C)cc1`, which cytotoxicity call is on record?
The cytotoxicity call was “inactive”.

For `C[C@@H]1CN([C@H](C)CO)C(=O)Cc2cc(NC(=O)Nc3ccc(C(F)(F)F)cc3)ccc2O[C@@H]1CN(C)Cc1ccc(Oc2ccccc2)cc1`, which cytotoxicity call is on record?
Its cytotoxicity call is “active”.

Which cytotoxicity call does the source give for `C[C@H]1CN([C@@H](C)CO)S(=O)(=O)c2ccc(C#Cc3ccncc3)cc2O[C@@H]1CN(C)C(=O)C1CCCCC1` here?
Its cytotoxicity call is “active”.

For `C[C@H]1CN([C@@H](C)CO)C(=O)Cc2cc(NC(=O)Nc3ccc(C(F)(F)F)cc3)ccc2O[C@@H]1CN(C)Cc1ccc(Oc2ccccc2)cc1`, which cytotoxicity call is on record?
The cytotoxicity call was “inactive”.

`O=C(C[C@@H]1CC=CCCC(=O)OC[C@@H](Cc2c[nH]c3ccccc23)NC1=O)N[C@H](CO)Cc1ccccc1` was tested. Which cytotoxicity call did it give?
Its cytotoxicity call is “inactive”.

With `C[C@@H]1CCCCO[C@@H](CN(C)C(=O)Cc2ccccc2)[C@H](C)CN([C@@H](C)CO)C(=O)c2cc(NS(=O)(=O)c3ccc(F)cc3)ccc2O1` as the molecule, how does the cytotoxicity call read?
Its cytotoxicity call is “inactive”.

Which cytotoxicity call does the source give for `O=C(C=Cc1ccc(O)cc1)c1ccc(O)cc1O` here?
The cytotoxicity call was “inactive”.

Which cytotoxicity call does the source give for `CNC[C@H]1Oc2ccc(NC(=O)Cn3cnnn3)cc2CC(=O)N([C@@H](C)CO)C[C@@H]1C` here?
Its cytotoxicity call is “inactive”.

How did the cytotoxicity call turn out when `CCN(CC)CCOc1ccc2c(c1)C(=O)c1cc(OCCN(CC)CC)ccc1-2` was run?
Its cytotoxicity call is “active”.

How did the cytotoxicity call turn out when `C[C@@H]1CN([C@H](C)CO)C(=O)Cc2cc(NC(=O)Nc3ccccc3)ccc2O[C@H]1CN(C)Cc1ccc(C(F)(F)F)cc1` was run?
The cytotoxicity call was “inactive”.

Which cytotoxicity call does the source give for `C[C@H](CO)N1C[C@H](C)[C@H](CN(C)Cc2ccc(C(F)(F)F)cc2)Oc2ccc(NC(=O)CCCCCC(=O)Nc3ccccc3N)cc2C1=O` here?
Its cytotoxicity call is “inactive”.

With `C[C@H]1CN([C@@H](C)CO)C(=O)c2cc(NC(=O)CCN3CCOCC3)ccc2O[C@@H]1CN(C)S(=O)(=O)c1cn(C)cn1` as the molecule, how does the cytotoxicity call read?
The cytotoxicity call was “inactive”.

How did the cytotoxicity call turn out when `O=C(Nc1ccc2c(c1)[C@@H]1C[C@@H](CC(=O)N3CCc4ccccc4C3)O[C@H](CO)[C@@H]1O2)C1CCOCC1` was run?
Its cytotoxicity call is “inactive”.

How did the cytotoxicity call turn out when `Cc1cc(O)cc(C)c1Cl` [listing 2 of 2 here] was run?
Its cytotoxicity call is “inactive”.

`Cc1cc(C(=O)Nc2cccc3c2O[C@@H](CN(C)S(=O)(=O)c2ccc(Cl)cc2)[C@@H](C)CN([C@@H](C)CO)C3=O)n(C)n1` was tested. Which cytotoxicity call did it give?
Its cytotoxicity call is “inactive”.

With `CC(C)(C)C(=O)C[C@@H](Nc1ccccc1)c1ccc(Cl)cc1` as the molecule, how does the cytotoxicity call read?
Its cytotoxicity call is “inactive”.

How did the cytotoxicity call turn out when `COc1cc(/C=C/C(=O)N2CCC=CC2=O)cc(OC)c1OC(=O)CCCCCCCCCCC(=O)Oc1c(OC)cc(/C=C/C(=O)N2CCC=CC2=O)cc1OC` was run?
Its cytotoxicity call is “inactive”.

Which cytotoxicity call does the source give for `C[C@@H]1CN([C@H](C)CO)C(=O)c2cc(NS(=O)(=O)c3cccs3)ccc2O[C@@H](C)CCCCO[C@@H]1CN(C)C(=O)CCC(F)(F)F` here?
Its cytotoxicity call is “inactive”.

For `C[C@H]1CCCCO[C@@H](CN(C)Cc2ccc3c(c2)OCO3)[C@@H](C)CN([C@@H](C)CO)C(=O)c2cc(NC(=O)Nc3cccc4ccccc34)ccc2O1`, which cytotoxicity call is on record?
Its cytotoxicity call is “inactive”.

Which cytotoxicity call does the source give for `C[C@H]1CN([C@@H](C)CO)S(=O)(=O)c2ccc(-c3cccnc3)cc2O[C@H]1CN(C)C(=O)c1ccc2c(c1)OCO2` here?
The cytotoxicity call was “inactive”.
